This is an account of results in PubChem BioAssay (NCATS).

Results filed as inconclusive are left out. A number with no mark means an inactive call. Activity calls are given as the source filed them. The call rests on the fitted dose curve; in most records, active means well fitted cell-killing curve with a large enough effect; inconclusive means small, poorly fitted or top-dose-only effect, or effect the other way; inactive means no such curve, though single readings can be large or run the other way.
On the % scale 0 is the no-effect control and ±100 the full control effect; potency means the concentration at half of the fitted maximal effect.

This test is described as follows: qHTS of pediatric cancer cell lines to identify multiple opportunities for drug repurposing: Confirmatory screen for NB-EBc1 cells (AID 1347115).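 Further: cells exposed to compound for 48 h before the viability read; nearly all actives have a fitted effect of over 45% in size.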 Conditions: NB-EBc1 neuroblastoma cells, viability (cytotoxicity); series mostly up to 45.9 µM; activity change, negative = cytotoxic: at the top concentration. The source says: Drug repurposing or repositioning has been offered as a strategy for drug development in oncology programs. This approach has special potential for childhood cancers and other rare or orphan diseases, where the expected return on new drug development has been a disincentive to pharmaceuticals.
In this project we exploit the poly-pharmacology of drugs to discover new indications via phenotypic screening of a panel of 19 well-characterized cell lines derived from solid tumors seen in children and adolescents. The goal is to identify approved drugs with previously unrecognized anticancer properties that has the potential to reveal new mechanisms and biological processes involved in carcinogenesis or drug resistance. We employed a titration-based paradigm (quantitative high-throughput screening or qHTS), where all compounds were tested at multiple concentrations for their effect on cell viability. Concentration-response curves (CRCs) were derived directly from the primary screen, and both potency and efficacy values were used to identify compounds with robust bioactivity profiles. We screened the NIH Chemical Genomics Center (NCGC) Pharmaceutical Collection (NPC) and Mechanism Interrogation Plate (MIPE) small molecule collections of approved and investigational compounds against these cell lines; and measured metabolically active cells after 48 hours of compound treatment as a proxy for cell viability.
Assay Submitter: Nathalia J. Martinez, National Center for Advancing Translational Sciences, National Institutes of Health, Rockville, MD, USA; email: natalia.martinez@nih.gov
[1] Shen, M et al. Quantitative high-throughput phenotypic screening of pediatric cancer cell lines identifies multiple opportunities for drug repurposing. Oncotarget 2017 Dec 19;9(4):4758-4772. PMID 29435139.
The cells were obtained from University of North Carolina (UNC), Pediatric Preclinical Testing Program (PPT), and Coriell Institute (CI).
qHTS cell viability assay:
Cells were assayed in growth media at a density of 500-1,000 cells/well. Five microliters of cells were dispensed into 1,536-well, white, solid-bottom, TC-treated plates (Greiner Bio One) using a multidrop dispenser and incubated at 37 degrees C, 5% CO2, under a humidified atmosphere for 5 hours. Twenty-three nanoliters of compounds and controls (neutral control DMSO or positive control bortezomib at final concentration of 2.3 µM) were subsequently transferred by Kalypsys pintool. For primary screens, the MIPE collection was tested at 11-point dilutions (final concentrations range from 0.78 nM to 46 µM) and the NPC collection at 8-point dilutions (final concentrations range from 0.59 nM to 46 µM). Compounds tested in follow-up screens were assayed at 11-point dilutions. Cells were incubated for 48 hours, followed by addition of 3 µL of CellTiter-Glo (Promega). After a 15 min incubation at room temperature, samples were analyzed for luminescence intensity using a ViewLux High-throughput CCD imager equipped with clear filters.
For orientation: In qHTS, concentration-response curves come from the screen itself.
With `CC(C)(O)C=CC(=O)[C@](C)(O)[C@H]1[C@H](O)C[C@]2(C)[C@@H]3CC=C4[C@@H](C=C(O)C(=O)C4(C)C)[C@]3(C)C(=O)C[C@@]12C`, the Potency was 3290 nM (active). In the case of `O=C(O)COc1nc(Cl)c(Cl)cc1Cl`, the “activity change, negative = cytotoxic” value is -1.36% [at 95.5 µM]. The same measure, in the same setting: for `CC=C(C)C(=O)O[C@H]1C(C)=C2[C@@H]3OC(=O)[C@@](C)(O)[C@@]3(O)[C@@H](OC(=O)CCC)C[C@](C)(OC(C)=O)[C@@H]2[C@@H]1OC(=O)CCCCCCC` the value was 0.196%; for `CCCN1CCO[C@@H]2c3cc(O)ccc3OC[C@@H]21`, -1.23%. Same read-out and setting: for `O=C(N[C@H]1CN2CCC1CC2)c1ccc(Cl)cc1` the value was -4.7%. On the same count and under the same terms, then `CC(C)N[C@@H]1CCn2c(=O)[nH]c3cccc(c32)[C@@H]1O`, with -12.3%. For `Cc1c(C(=O)Nc2cccc(C(F)(F)F)c2)cc(-c2ccccc2)n1CCCN1CCOCC1`, the Potency is 42700 nM (active). As for `CS(=O)(=O)c1ccc(C(=O)C2C(=O)CCCC2=O)c([N+](=O)[O-])c1`, the “activity change, negative = cytotoxic” value is -9.65% [at 95.5 µM].

With `CC[C@@]1(O)C(=O)OCc2c1cc1n(c2=O)Cc2cc3ccccc3nc2-1`, the Potency was 65.7 nM (active). On the same count and under the same terms, for `C[C@@H]1O[C@@H](O[C@@H]2C=C3CC[C@@H]4[C@@H](CC[C@]5(C)[C@H](c6ccc(=O)oc6)CC[C@@]45O)[C@@]3(C)CC2)[C@H](O)[C@H](O)[C@H]1O` the value was 26.1 nM (active); for `CC1=C(O)C(=O)C=C2C1=CC=C1[C@@]2(C)CC[C@@]2(C)[C@@H]3C[C@](C)(C(=O)O)CC[C@]3(C)CC[C@]12C`, 2610 nM (active).

`C[C@H]1CCCC=CC2C[C@H](O)C[C@@H]2[C@H](O)C=CC(=O)O1` (some centres undefined): the Potency was 117 nM (active). With `CC[C@H]1C=CC=CC[C@@H](C)[C@H](O)[C@@](C)(O)C(=O)[C@@H](C)[C@H](O)[C@@H](C)C(=O)[C@@H](C)[C@H](O)[C@@H](C)C=CC(=O)O[C@@H]2[C@@H](C)[C@H](CC1)O[C@]1(CC[C@H](C)[C@H](C[C@@H](C)O)O1)[C@H]2C`, the Potency is 208 nM (active). Same read-out and setting: then `CCCCCC[C@H]1C(=O)O[C@H](C)[C@H](NC(=O)c2cccc(NC=O)c2O)C(=O)O[C@@H](C)[C@@H]1OC(=O)CC(C)C`, with 14.7 nM (active); and `COc1cc([C@@H]2c3cc4c(cc3[C@@H](O)C3COC(=O)C32)OCO4)cc(OC)c1O` (some centres undefined), with 3690 nM (active); and `C[C@@H]1CC[C@@]2(OC1)O[C@H]1C[C@H]3[C@@H]4CC=C5C[C@@H](O[C@@H]6O[C@H](CO)[C@@H](O[C@@H]7O[C@@H](C)[C@H](O)[C@@H](O)[C@@H]7O)[C@H](O)[C@@H]6O[C@@H]6O[C@@H](C)[C@H](O)[C@@H](O)[C@@H]6O)CC[C@]5(C)[C@@H]4CC[C@]3(C)[C@@H]1[C@H]2C`, with 16500 nM (active).

With `CC(=O)[O][Hg][c]1ccccc1`, the Potency is 5850 nM (active). The same measure, in the same setting: for `O=C(O)CCCOc1ccc(Cl)cc1Cl` the value was 19400 nM (active). Same read-out and setting: then `O=c1[nH]c2ccc(Cl)cc2c(N[C@@H]2CN3CCC2CC3)c1-c1nc2ccccc2[nH]1`, with 522 nM (active). Regarding `CCC(=O)OC1CCC2C3CCC4=CC(=O)CC[C@@]4(C)C3CC[C@]12C` (some centres undefined), the “activity change, negative = cytotoxic” value was -5.39%. Same read-out and setting: then `O=C1C(I)=CC(=C(c2cc(I)c(O)c(I)c2)c2ccccc2C(=O)O)C=C1I`, with -17.6%. The same measure, in the same setting: for `C[C@]12Cc3cn[nH]c3C[C@@H]1CC[C@@H]1[C@H]2CC[C@@]2(C)[C@H]1CC[C@]2(C)O` the value was -26.6%; for `Cc1ccccc1-n1c(Cn2cnc3c(N)ncnc32)nc2cccc(C)c2c1=O`, 4.2%. As for `CC(C)(C)C(O)C(Oc1ccc(Cl)cc1)n1cncn1` (centres undefined), the “activity change, negative = cytotoxic” value was 10.8% [at 95.5 µM].
